Records with an inconclusive call do not appear. Activity calls are given as the source filed them. Unless noted, calls follow the shape of the full dose curve.
Experiments:
[1] = Nuclear factor erythroid 2-related factor 2/antioxidant responsive element (Nrf2/ARE) small molecule agonists: qHTS cell viability counter screen in human keratinocytes (AID 1919968; active = well fitted curve in the direction sought with a large enough effect in the repeat runs; an effect the other way counts as inactive or inconclusive; also: nearly all actives have a fitted effect of over 55% in size)
In short: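 KeratinoSens HaCaT cells, 1,500/well, preincubated 5 h, then exposed to compounds in DMSO for 23 h at 37 C/5% CO2. Viability read as CellTiter-Fluor fluorescence after 1 h, in the same wells as the ARE-luciferase read.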

[2] = Nuclear factor erythroid 2-related factor 2/antioxidant responsive element (Nrf2/ARE) small molecule agonists: luciferase reporter gene qHTS assay in human keratinocytes (AID 1919969); also: nearly all actives have a fitted effect of over 35% in size
[3] = biological target: Gonadotropin-releasing hormone receptor (Homo sapiens) (UniProt P30968); assay: Human gonadotropin-releasing hormone receptor (GnRHR) small molecule agonists, calcium flux assay in GnRHR-HEK293 cells (AID 1920063); also: nearly all actives have a fitted effect of over 35% in size
Gonadotropin-releasing hormone receptor (Homo sapiens), sequence (P30968 whole entry, looked up): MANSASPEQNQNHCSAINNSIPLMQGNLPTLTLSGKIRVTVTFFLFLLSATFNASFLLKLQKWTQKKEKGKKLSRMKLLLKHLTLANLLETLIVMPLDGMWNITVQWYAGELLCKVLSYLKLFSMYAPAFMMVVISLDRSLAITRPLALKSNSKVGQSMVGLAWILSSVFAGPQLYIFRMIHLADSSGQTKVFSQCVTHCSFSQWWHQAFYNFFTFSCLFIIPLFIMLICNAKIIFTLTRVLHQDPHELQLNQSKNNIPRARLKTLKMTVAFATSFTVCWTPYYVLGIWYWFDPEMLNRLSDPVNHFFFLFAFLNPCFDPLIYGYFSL
In short: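 HEK293 cells stably expressing human GnRHR were dye-loaded for 1 h at 37 C. Compound was added in agonist mode and fluorescence (Ex/Em 480/540) recorded kinetically for 3 min. Fifteen concentrations, triplicates.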

[4] = biological target: KiSS-1 receptor (Homo sapiens) (UniProt Q969F8); assay: Human kisspeptin (KISS1R) small molecule agonists, calcium flux assay in KISS1R-HEK293 cells (AID 1920064; active = well fitted curve in the direction sought with a large enough effect in the repeat runs; an effect the other way counts as inactive or inconclusive)
KiSS-1 receptor (Homo sapiens), sequence (Q969F8 whole entry, looked up): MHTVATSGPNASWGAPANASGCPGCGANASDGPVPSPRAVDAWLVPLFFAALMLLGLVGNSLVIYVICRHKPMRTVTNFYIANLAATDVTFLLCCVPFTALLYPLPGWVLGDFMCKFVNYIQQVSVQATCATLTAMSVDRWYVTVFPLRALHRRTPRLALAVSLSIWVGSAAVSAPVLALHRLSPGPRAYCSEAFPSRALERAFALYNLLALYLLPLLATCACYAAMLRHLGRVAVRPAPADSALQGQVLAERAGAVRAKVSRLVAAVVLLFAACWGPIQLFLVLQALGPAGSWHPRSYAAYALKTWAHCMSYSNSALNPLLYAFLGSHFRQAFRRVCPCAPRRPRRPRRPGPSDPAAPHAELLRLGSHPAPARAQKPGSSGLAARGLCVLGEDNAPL
In short: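 HEK293 cells stably expressing human KISS1R were loaded with calcium dye for 1 h at 37 C, then given compound; fluorescence (Ex/Em 480/540) was read kinetically for 3 min. Fifteen concentrations, triplicate.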

[5] = G protein-coupled receptor (GPCR) small molecule agonists, calcium flux assay: HEK293 wild type cell line counter screen (AID 1920065)
In short: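 Wild-type HEK293 cells plated 18 h, loaded with calcium dye 1 h at 37 C, then compounds added in agonist mode (ATP as positive control). Kinetic fluorescence Ex/Em 480/540 recorded 3 min at 1 sec intervals; 15 concentrations, triplicate.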

[6] = p53 small molecule agonists, cell-based qHTS assay with human liver microsomes (AID 1963577);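 also: p53 response element beta-lactamase reporter cells with liver microsomes plus NADPH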
In short: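 16 h, 37 C exposure of p53RE-bla cells to compounds with human liver microsomes and NADPH (0.5 mg/mL final each); detection via LiveBLAzer mixture, 2 h dark at room temperature.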

[7] = p53 small molecule agonists, cell-based qHTS assay with rat liver microsomes (AID 1963578)
In short: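 With rat liver microsomes and NADPH present (0.5 mg/mL final each), p53RE-bla cells are treated with compound for 16 h at 37 C. LiveBLAzer detection mixture is then applied for 2 h at room temperature in the dark.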

[8] = p53 small molecule agonists, cell-based qHTS assay with human liver microsomes: qHTS cell viability counter screen (AID 1963579); also: nearly all actives have a fitted effect of over 45% in size
In short: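 In this multiplexed counter screen, the reporter plates were subsequently treated with CellTiter-Glo so that cell viability, reflected by luminescence, could be recorded for p53RE-bla cells dosed 16 h with compounds under microsomal activation (HLM and NADPH).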

[9] = p53 small molecule agonists, cell-based qHTS assay with rat liver microsomes: qHTS cell viability counter screen (AID 1963580); also: nearly all actives have a fitted effect of over 45% in size
In short: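 In HCT-116 cells carrying a p53 response element-bla reporter, compounds were metabolically activated in situ by rat liver microsomes with NADPH over 16 h. Cell ATP content then served as the cytotoxicity measure.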

[10] = p53 small molecule agonists, cell-based qHTS assay: qHTS cell viability counter screen (AID 1963581); also: nearly all actives have a fitted effect of over 45% in size
In short: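 p53RE-bla HCT-116 cells, compounds added 5 h after plating and incubated 16 h at 37 C. Cytotoxicity measured in the same wells as intracellular ATP by CellTiter-Glo luminescence after 30 min at room temperature.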

[11] = p53 small molecule agonists, cell-based qHTS assay (AID 1963582; active = well fitted activation curve with a large enough effect in the signal ratio in the repeat runs, not every such curve was filed as active; the % refers to the signal ratio)
In short: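 p53RE-bla reporter cells, compounds added in DMSO after 5 h plating, incubated 16 h at 37 C. Beta-lactamase read via 2 h room-temperature LiveBLAzer B/G FRET substrate, fluorescence intensity.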

[12] = biological target: 5-hydroxytryptamine receptor 2A (Homo sapiens) (UniProt P28223); assay: 5-hydroxytryptamine receptor 2A (HTR2A) small molecule antagonists, cell-based qHTS assay (AID 1963586); also: nearly all actives have a fitted effect of over 45% in size
5-hydroxytryptamine receptor 2A (Homo sapiens), sequence (P28223 whole entry, looked up): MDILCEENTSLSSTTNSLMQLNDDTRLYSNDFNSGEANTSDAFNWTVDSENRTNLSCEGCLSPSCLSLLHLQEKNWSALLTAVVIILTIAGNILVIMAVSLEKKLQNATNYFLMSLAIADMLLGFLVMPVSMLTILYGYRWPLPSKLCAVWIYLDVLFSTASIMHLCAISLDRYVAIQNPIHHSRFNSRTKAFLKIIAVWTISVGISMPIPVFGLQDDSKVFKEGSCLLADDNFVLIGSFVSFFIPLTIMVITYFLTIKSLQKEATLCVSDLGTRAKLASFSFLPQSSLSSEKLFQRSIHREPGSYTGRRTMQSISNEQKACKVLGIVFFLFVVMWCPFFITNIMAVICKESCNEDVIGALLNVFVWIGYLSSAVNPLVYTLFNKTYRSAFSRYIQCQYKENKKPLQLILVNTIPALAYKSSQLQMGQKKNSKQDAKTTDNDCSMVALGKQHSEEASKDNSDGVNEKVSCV
In short: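 Antagonist-mode intracellular calcium assay: DOI (4 nM) added after 5 min compound pre-incubation at room temperature to dye-loaded HTR2A-CHO cells. Fluorescence followed for 3 min, sampled every second.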

[13] = biological target: 5-hydroxytryptamine receptor 2A (Homo sapiens) (UniProt P28223); assay: 5-hydroxytryptamine receptor 2A (HTR2A) small molecule agonists, cell-based qHTS assay (AID 1963587); also: nearly all actives have a fitted effect of over 30% in size
In short: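 HTR2A-CHO cells, plated 18 h at 37 C/5% CO2, dye-loaded 1 h at 37 C; compounds in DMSO added by pin tool (agonist mode). Intracellular calcium flux read as kinetic fluorescence on FDSS over 2 min at 1 s intervals.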

[14] = biological target: Muscarinic acetylcholine receptor M1 (Homo sapiens) (UniProt P11229); assay: Cholinergic receptor muscarinic 1 (CHRM1) small molecule agonists, cell-based qHTS assay (AID 1963589); also: nearly all actives have a fitted effect of over 35% in size
Muscarinic acetylcholine receptor M1 (Homo sapiens), sequence (P11229 whole entry, looked up): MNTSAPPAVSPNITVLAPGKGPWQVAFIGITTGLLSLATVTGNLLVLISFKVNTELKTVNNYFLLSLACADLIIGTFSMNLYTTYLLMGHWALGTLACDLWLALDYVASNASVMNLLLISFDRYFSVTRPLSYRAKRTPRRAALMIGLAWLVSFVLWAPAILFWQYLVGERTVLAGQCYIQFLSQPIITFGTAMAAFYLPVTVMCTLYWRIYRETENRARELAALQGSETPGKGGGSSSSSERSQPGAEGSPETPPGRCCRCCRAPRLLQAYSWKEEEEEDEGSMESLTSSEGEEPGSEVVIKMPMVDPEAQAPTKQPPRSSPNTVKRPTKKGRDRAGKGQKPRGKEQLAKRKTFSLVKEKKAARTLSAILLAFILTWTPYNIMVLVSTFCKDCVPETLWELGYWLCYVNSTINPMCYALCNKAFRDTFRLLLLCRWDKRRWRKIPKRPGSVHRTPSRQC
In short: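 CHO cells stably expressing human CHRM1 were loaded with calcium dye for 1 h at 37 C, then compound was added in agonist mode. Intracellular calcium fluorescence was followed kinetically at 1 s intervals. Fifteen concentrations were tested in three independent runs.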

[15] = cAMP Responsive Elements (CRE) small molecule agonists, cell-based qHTS assay (AID 1963590)
In short: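 CRE-bla HEK 293T cells, 2,000/well in DMEM with 10% dialyzed FBS and 25 mM HEPES, pre-incubated 18 h at 37 C, then exposed to compound 3 h at 37 C. Beta-lactamase reporter read with LiveBLAzer B/G FRET substrate after 2 h at room temperature.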

[16] = biological target: Beta-2 adrenergic receptor (Homo sapiens) (UniProt P07550); assay: Adrenergic beta2 receptor (ADRB2) small molecule antagonists, cell-based qHTS assay (AID 1963592); also: series mostly up to about 92 µM; nearly all actives have a fitted effect of over 50% in size
Beta-2 adrenergic receptor (Homo sapiens), sequence (P07550 whole entry, looked up): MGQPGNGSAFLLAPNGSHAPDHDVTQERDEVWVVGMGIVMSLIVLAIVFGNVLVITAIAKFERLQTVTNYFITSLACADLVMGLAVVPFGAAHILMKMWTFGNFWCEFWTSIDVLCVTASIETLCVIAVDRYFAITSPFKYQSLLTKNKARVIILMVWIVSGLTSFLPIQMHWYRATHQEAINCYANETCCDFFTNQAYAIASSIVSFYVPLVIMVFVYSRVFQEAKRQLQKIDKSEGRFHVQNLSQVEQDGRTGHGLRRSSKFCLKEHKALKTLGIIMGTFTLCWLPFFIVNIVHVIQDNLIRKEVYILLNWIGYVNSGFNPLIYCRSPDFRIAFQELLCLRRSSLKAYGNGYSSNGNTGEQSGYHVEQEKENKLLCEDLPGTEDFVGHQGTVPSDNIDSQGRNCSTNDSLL
In short: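 Cells (CHO, stable ADRB2 overexpression) incubated 18-20hr at 37C; compounds added from DMSO; agonist mix (1nM isoproterenol, 100uM IBMX, 25uM Ro-20-1724) added; 0.5hr RT; d2-cAMP and anti-cAMP-cryptate added; 1hr RT; 665/615 nm read.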

[17] = biological target: D(2) dopamine receptor (Homo sapiens) (UniProt P14416); assay: Dopamine D2 receptor (DRD2) small molecule agonists, cell-based qHTS assay (AID 1963594); also: nearly all actives have a fitted effect of over 35% in size
D(2) dopamine receptor (Homo sapiens), sequence (P14416 whole entry, looked up): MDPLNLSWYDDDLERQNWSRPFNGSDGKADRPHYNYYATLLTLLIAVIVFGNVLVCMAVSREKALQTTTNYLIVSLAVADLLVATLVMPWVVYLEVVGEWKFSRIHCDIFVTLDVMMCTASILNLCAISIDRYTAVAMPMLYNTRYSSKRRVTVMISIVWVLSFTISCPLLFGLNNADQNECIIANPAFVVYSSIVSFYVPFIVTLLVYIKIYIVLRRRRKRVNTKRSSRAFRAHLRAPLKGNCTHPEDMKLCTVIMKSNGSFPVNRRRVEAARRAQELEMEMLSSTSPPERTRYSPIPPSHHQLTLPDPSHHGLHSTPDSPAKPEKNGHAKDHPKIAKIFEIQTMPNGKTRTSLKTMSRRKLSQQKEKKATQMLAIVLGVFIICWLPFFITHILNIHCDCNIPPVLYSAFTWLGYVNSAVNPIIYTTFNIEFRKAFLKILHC
In short: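 HEK293 cells stably expressing DRD2 were cultured 24 h at 37 C, then given Ro20-1724 (0.1 mM final) and compounds for 10 min at room temperature. NKH477 (200nM) was then added for 30 min. cAMP was read by HTRF.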

[18] = biological target: D(2) dopamine receptor (Homo sapiens) (UniProt P14416); assay: Dopamine D2 receptor (DRD2) small molecule antagonists, cell-based qHTS assay (AID 1963595; active = well fitted inhibition curve with a large enough effect in the signal ratio in the repeat runs, with a control signal flat; the % refers to the signal ratio)
In short: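 Human DRD2 antagonist qHTS measuring cAMP by HTRF. The cells are exposed to compound for 10 min, then to NKH477 (200 nM) and quinpirole (12 nM) for 30 min at RT, with Ro20-1724 (0.1 mM) present throughout.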

[19] = cAMP Responsive Elements (CRE) small molecule antagonists, cell-based qHTS assay (AID 1963591; active = well fitted inhibition curve with a large enough effect in the signal ratio in the repeat runs, not every such curve was filed as active; the % refers to the signal ratio)
In short: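 CRE-bla HEK293T cells plated 18 h, then given compound plus NKH477 at 0.25 uM final for 3 h at 37C. Beta-lactamase reporter read with LiveBLAzer B/G FRET substrate after 2 h at room temperature.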

Measured: Potency

C=C(C)C(=O)OCC(O)CO (centres undefined)
not listed: [19]
inactive: all other assays above

O=C(COCCOCCOCC(=O)Nc1c(I)cc(I)c(C(=O)O)c1I)Nc1c(I)cc(I)c(C(=O)O)c1I
not listed: [17]
inactive: all other assays above

CCCCCCCCCCCCCCCCOP(=O)([O-])OCC[N+](C)(C)C
not listed: [18] | [19]
inactive: all other assays above

C[C@]12C=CC(=O)C=C1[C@@H](F)C[C@@H]1[C@@H]2[C@@H](O)C[C@@]2(C)[C@H]1CC[C@]2(O)C(=O)CO
not listed: [15]
inactive: all other assays above

CCC(C(=O)OCCN(CC)CC)c1ccccc1 (centres undefined)
not listed: [16]
inactive: all other assays above

Cc1cc(C(=O)O)ccc1[N+](=O)[O-]
not listed: [15] | [16]
inactive: all other assays above

CO[C@@H]1COCC[C@@H]1N[C@@H]1CC[C@@](C(=O)N2CCc3ncc(C(F)(F)F)cc3C2)(C(C)C)C1
inactive: all assays above

CC(=O)C1CCCCC1=O (centres undefined)
inactive: all assays above
